The record followed here is PubChem BioAssay AID1780 (National Center for Advancing Translational Sciences (NCATS), 2009).

Unmarked numbers belong to inactive results. Activity calls are given as the source filed them. Calls come from the whole dose curve; as a rule, active = well fitted curve in the direction sought with a large enough effect; inactive = no such curve, though single readings can be large or run the other way.

Sequence of Pyruvate kinase PKM (Homo sapiens) (P14618 whole entry, looked up, canonical isoform): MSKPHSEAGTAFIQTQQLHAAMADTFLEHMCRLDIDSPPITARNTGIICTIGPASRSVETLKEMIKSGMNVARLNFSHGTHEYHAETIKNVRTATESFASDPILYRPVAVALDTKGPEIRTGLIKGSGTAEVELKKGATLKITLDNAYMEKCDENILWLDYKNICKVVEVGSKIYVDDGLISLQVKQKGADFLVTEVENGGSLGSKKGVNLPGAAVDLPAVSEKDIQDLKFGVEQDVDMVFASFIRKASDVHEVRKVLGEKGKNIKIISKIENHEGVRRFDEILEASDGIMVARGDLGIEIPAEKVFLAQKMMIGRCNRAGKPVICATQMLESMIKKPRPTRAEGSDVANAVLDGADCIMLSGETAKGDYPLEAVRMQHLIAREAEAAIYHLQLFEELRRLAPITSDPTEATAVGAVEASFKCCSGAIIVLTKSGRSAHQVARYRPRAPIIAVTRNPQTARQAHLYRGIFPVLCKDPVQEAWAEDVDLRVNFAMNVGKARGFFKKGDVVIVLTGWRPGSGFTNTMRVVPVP

This assay deals with Pyruvate kinase PKM (Homo sapiens) (UniProt P14618). Description: Confirmation Concentration-Response Assay for Activators of Human Muscle isoform 1 Pyruvate Kinase. As to conditions: purified hPK-M1, Kinase-Glo ATP luminescence, 1 h; series mostly up to 57.5 µM; activity change, positive = activation: at the top concentration. The source says:
Confirmatory assay NIH Chemical Genomics Center [NCGC] Matthew G. Vander Heiden, M.D., Ph.D. [Harvard Medical School, 77 Avenue Louis Pasteur, Boston, MA 02115] NCGC Assay Overview: Human pyruvate kinase […] (hPK-M1) enzyme was supplied as a highly purified (>95% pure) preparation from Harvard Medical School and assayed for its ability to generate ATP from ADP using phosphoenolpyruvate (PEP) as a substrate. ATP generation was detected in a coupled reaction by luciferase-mediated luminescence, an ATP-dependent process. Pyruvate kinase substrates, PEP and ADP, were present in the assay at Km and approximately 10-fold below Km respectively. The enzyme was assayed at an intermediate level of activity to screen for both inhibitors and activators.
NCGC Assay Protocol Summary for M1-isoform: Three uL of substrate mix (at r.t.) in assay buffer (50 mM Imidazole pH7.2, 50 mM KCl, 7 mM MgCl2, 0.01% Tween 20, 0.05% BSA) was dispensed into white solid bottom 1,536 well microtiter plates so that the final concentrations of substrates in the assay were 0.1 mM ADP and 0.5 mM PEP. 23 nL of compound were delivered by a pin tool and 1 uL of enzyme mix (final concentration of 1 nM) in assay buffer (4 degree Celsius) was added. Plates were incubated at room temperature for 1 hour. Two uL of detection mix (Kinase-Glo, Promega; at 4 degree Celsius protected from light) was added and luminescence read by a ViewLux (Perkin Elmer) at 1 second exposure/plate. Data were normalized to the uninhibited (row 31). Additionally, a no enzyme and 5-fold enzyme control was dispensed in row 32, split equally between the two conditions.
(In general: Kinase-Glo reads ATP consumption through a luciferase reaction.)
`O=S(=O)(c1ccc2c(c1)OCCO2)C1CCN(S(=O)(=O)c2c(F)cccc2F)CC1`: the “activity change, positive = activation” value was 7.52%.
Same read-out and setting: as for `O=S(=O)(NC1CCN(S(=O)(=O)c2ccc3c(c2)OCCO3)C1)c1c(F)cccc1F` (stereo not given), the figure is -2.48%.
Still for that read-out and setting: as for `COc1ccc(Cn2ncc3c4sc(C)cc4n(C)c3c2=O)cc1`, the figure is -0.115%.
The same measure, in the same setting: under `Cn1c2ccsc2c2cnn(Cc3ccccc3F)c(=O)c21` stands -0.235%.
As to `O=S(=O)(c1c(F)cccc1F)N1CCN(S(=O)(=O)c2c(F)cccc2F)CC1`, the outcome was inactive.
On to `CC(C)c1cc2c(s1)c1cnn(Cc3ccccc3F)c(=O)c1n2C`, for which the “activity change, positive = activation” value was 3.69%.
On the same count and under the same terms, as for `O=S(=O)(NCCCCCNS(=O)(=O)c1c(F)cccc1F)c1ccc2c(c1)OCCO2`, the figure is 1.5%; as for `O=S(=O)(c1ccc2c(c1)OCCO2)N1CCN(S(=O)(=O)c2ccccc2F)CC1`, 7.38%.
For the compound `CC(=O)Nc1cc2c(s1)c1cnn(Cc3ccccc3F)c(=O)c1n2C`, the “activity change, positive = activation” value is 0.505%.
Still for that read-out and setting: under `C[C@@H]1CN(S(=O)(=O)c2c(F)cccc2F)CCN1S(=O)(=O)c1ccc2c(c1)OCCO2` stands 10.3%; under `O=S(=O)(c1ccc2c(c1)OCCO2)N1CCN(S(=O)(=O)c2ccccn2)CC1`, 13.3%; under `O=S(=O)(c1ccc2c(c1)OCCO2)N1CCN(S(=O)(=O)c2c(F)ccc(O)c2F)CC1`, -0.69%.
Same read-out and setting: under `O=S(=O)(NCCCCNS(=O)(=O)c1c(F)cccc1F)c1ccc2c(c1)OCCO2` stands -5.47%.
Same read-out and setting: under `O=S(=O)(NC1CCN(S(=O)(=O)c2ccc3c(c2)OCCO3)CC1)c1c(F)cccc1F` stands 6.02%.
As to `C[C@H]1CN(S(=O)(=O)c2ccc3c(c2)OCCO3)CCN1S(=O)(=O)c1c(F)cccc1F`, the “activity change, positive = activation” value is 6.41%.
The same measure, in the same setting: under `Cc1cc2c(s1)c1cnn(Cc3cccc(Cn4ncc5c6sc(C)cc6n(C)c5c4=O)c3F)c(=O)c1n2C` stands 1.08%.
On the same count and under the same terms, under `Cc1ccc(Cn2ncc3c4sc(C)cc4n(C)c3c2=O)c(C)c1` stands -1.97%.
For `O=S(=O)(c1cccc(C(F)(F)F)c1)N1CCN(S(=O)(=O)c2ccc3c(c2)OCCO3)CC1`, the “activity change, positive = activation” value was -1.31%.
Still for that read-out and setting: as for `Cc1cc2c(s1)c1cnn(Cc3c(F)cccc3F)c(=O)c1n2C`, the figure is 4.85%.
Same read-out and setting: as for `O=S(=O)(c1ccc2c(c1)OCCO2)N1CCCN(S(=O)(=O)c2c(F)cccc2F)CC1`, the figure is 15.7%.
Turning to `CC1(C)CCc2cc(S(=O)(=O)N3CCN(S(=O)(=O)c4c(F)cccc4F)CC3)ccc2O1`, the result was inactive.
Turning to `Cc1cc2c(s1)c1c(C)nn(Cc3ccccc3F)c(=O)c1n2C`, the “activity change, positive = activation” value is -5.39%.
On the same count and under the same terms, under `O=C1CN(S(=O)(=O)c2ccc3c(c2)OCCO3)CCN1S(=O)(=O)c1c(F)cccc1F` stands 6.84%.
For the compound `Cn1c2cc(C#N)sc2c2cnn(Cc3ccccc3F)c(=O)c21`, the outcome was inactive.
Same read-out and setting: under `O=S(=O)(NC1CCC(NS(=O)(=O)c2c(F)cccc2F)CC1)c1ccc2c(c1)OCCO2` (stereo not given) stands “inactive”.
For `CCc1cc2c(s1)c1cnn(Cc3ccccc3F)c(=O)c1n2C`, the “activity change, positive = activation” value is 2.72%.
On to `COc1cc2c(s1)c1cnn(Cc3ccccc3F)c(=O)c1n2C`, for which the “activity change, positive = activation” value was -5.78%.
Consider `CCCc1cc(F)c(S(=O)(=O)N2CCN(S(=O)(=O)c3ccc4c(c3)OCCO4)CC2)cc1F`, for which the “activity change, positive = activation” value was 1.33%.
Still for that read-out and setting: as for `O=S(=O)(NCCNS(=O)(=O)c1c(F)cccc1F)c1ccc2c(c1)OCCO2`, the figure is -6.07%.
Same read-out and setting: as for `O=S(=O)(c1ccc2c(c1)OCCO2)N1CCN(S(=O)(=O)c2ccc(F)cc2F)CC1`, the figure is 10.3%.
In the case of `COc1cccc(S(=O)(=O)N2CCN(S(=O)(=O)c3ccc4c(c3)OCCO4)CC2)c1`, the “activity change, positive = activation” value was 6.37%.
Turning to `O=S(=O)(NC1CCN(S(=O)(=O)c2c(F)cccc2F)C1)c1ccc2c(c1)OCCO2` (stereo not given), the “activity change, positive = activation” value was -3.63%.
Regarding `Cc1cc2c(s1)c1cnn(Cc3ccccc3F)c(=O)c1n2C`, the call was inactive.
Turning to `Cc1cc2c(s1)c1cnn(Cc3cc(C(F)(F)F)cc(Cl)c3F)c(=O)c1n2C`, the “activity change, positive = activation” value was -0.316%.
Still for that read-out and setting: as for `Cc1cc2c(s1)c1cnn(Cc3ccc(S(C)(=O)=O)cc3)c(=O)c1n2C`, the figure is -3.73%.
On the same count and under the same terms, as for `O=C1CN(S(=O)(=O)c2c(F)cccc2F)CCN1S(=O)(=O)c1ccc2c(c1)OCCO2`, the figure is 5.79%.
The same measure, in the same setting: under `O=S(=O)(c1ccc(Cl)cc1)N1CCN(S(=O)(=O)c2ccc3c(c2)OCCO3)CC1` stands 8%.
On to `Cc1cc2c(s1)c1cnn(Cc3ccc(Cl)cc3)c(=O)c1n2C`, for which the “activity change, positive = activation” value was 5.42%.
For the compound `O=S(=O)(c1ccc2c(c1)OCO2)N1CCN(S(=O)(=O)c2c(F)cccc2F)CC1`, the “activity change, positive = activation” value was 9.82%.
For `COc1ccc(S(=O)(=O)N2CCN(S(=O)(=O)c3ccc(OC)cc3)CC2)cc1`, the outcome was inactive.
